HT1080-NT tox – kills 2HG-producing HT-1080-NT fibrosarcoma cells. HT-1080-NT fibrosarcoma viability, CellTiter-Glo ATP luminescence, 48 h. Potency, µM (top dose mostly 46.1 µM), without a hit: at the highest dose activity, negative = less viability, actives largely listed as cytotoxic. 360,000 tested, 1.6% active;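 also: NT is the 2HG producing partner of a matched IDH1 knockdown line; potency is read from the fitted curve at half-maximal effect; 0% = DMSO-treated cells and -100% = media-only wells without cells; nearly all actives have a fitted effect of over 55% in size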
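HT-1080-NT fibrosarcoma cells (2HG-overproducing), 750 cells/well in RPMI with 5% FBS, dosed after 2 h and incubated 48 h at 37C. CellTiter-Glo luminescence normalized to DMSO and no-cell wells; concentration-response curves fitted and classed.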
IL-1B inflam inh – blocks inflammasome-driven IL-1 beta release. activity change, % at 57.5 µM. THP-1 LPS/ATP IL-1B secretion, AlphaLISA, 16 h; hits give low values. AID 743279. 360,000 tested, 4.7% active; in the data active = activity change below about -50%; inconclusive = mostly about -30% to -49%
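THP-1 cells pretreated 1 hr with compounds (up to 57.5 uM final), then stimulated with LPS (250 ng/mL final) plus ATP (1.25 mM final); secreted IL-1B measured by AlphaLISA after 16 hr, decreased signal indicating inhibition.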
TDP1 cell CPT – growth inhibition of DT40 Tdp1-/-;hTDP1 cells with camptothecin (screen for TDP1 inhibitors); chicken DT40 Tdp1-/-;hTDP1 cells + 20 nM CPT, ATP luminescence, 48 h; Potency, µM (top dose mostly 46.2 µM), inactives show at the top dose activity change, negative = growth inhibition, hits mostly inhibitors; 420,000 tested, 12% active; AID 686979; also: potency is read from the fitted curve at half-maximal effect; nearly all actives have a fitted effect of over 55% in size
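Chicken DT40 Tdp1-/- cells complemented with human TDP1, 400 cells/well, exposed to compounds plus 20 nM camptothecin for at least 48 h at 37 C; viability read as ATP content by CellTiter-Glo luminescence.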
HT1080 IDH1KD tx – kills HT-1080 cells with IDH1 knockdown; HT-1080 IDH1 knockdown viability, ATP luminescence, 48 h; Potency, µM (top dose mostly 46.1 µM), without a hit: top-dose activity, negative = toxicity, hits mostly cytotoxic; 360,000 tested, 2% active; AID 686971;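 also: potency is read from the fitted curve at half-maximal effect; 0% = DMSO wells and -100% = cell-free medium wells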
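Using the IDH1-knockdown HT-1080 line run in the same batch and compound series as the NT line, viability after 48 h at 37 °C was determined by CellTiter-Glo luminescence and expressed as % activity.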
uPA generation – cell surface uPA generation inhibition; Potency, µM (top dose mostly 38.3 µM), inactives show at the top dose activity change, negative = inhibition, most hits filed as inhibitors; cell surface uPA generation assay, qHTS; 330,000 tested, 0.31% active; active = well fitted inhibition curve with a large enough effect; inconclusive = small, poorly fitted or top-dose-only effect; inactive = no such curve, though single readings can be large or run the other way; tested in mouse RAW 264.7 cells; also: potency is read from the fitted curve at half-maximal effect; nearly all actives have a fitted effect of over 55% in size
DT40 TDP1 no CPT – qHTS for Inhibitors of human tyrosyl-DNA phosphodiesterase 1 (TDP1): qHTS in cells in absence of CPT | Potency, µM (doses to about 46.2 µM), without a hit: at the top dose activity change, negative = growth inhibition, actives largely listed as inhibitors | DT40 Tdp1-/- hTDP1 cells, no CPT, ATP luminescence, 48 h | 420,000 tested, 15% active; also: potency is read from the fitted curve at half-maximal effect; nearly all actives have a fitted effect of over 55% in size
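No-CPT arm: Tdp1-/-;hTDP1 DT40 cells (400/well) plus compounds, incubated ≥48 hr at 37 °C. Readout CellTiter-Glo luminescence.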
* = called active by the depositor; ? = inconclusive; . = no result shown. This is a sample that favours compounds with a hit; in the whole collection about 19% have one here. Unless noted, calls follow the shape of the dose curve; as a rule, active = well fitted curve in the direction sought with a large enough effect; inconclusive = small, poorly fitted or top-dose-only effect, or another doubt; inactive = no such curve, though single readings can be large; an effect the other way counts as inactive or inconclusive. Unless noted, % is scaled to controls: 0 for no effect and ±100 for the full control effect.

SMILES	HT1080-NT tox	IL-1B inflam inh	TDP1 cell CPT	HT1080 IDH1KD tx	uPA generation	DT40 TDP1 no CPT
C[C@]12CC[C@H]3[C@@H](CCC4=CC(=O)CC[C@@H]43)[C@@H]1CC[C@@H]2OC(=O)CCc1ccccc1	.	.	13%	.	.	-17%
Cn1cc[n+](C)c1P(=S)(c1ccccc1)c1ccccc1	-1%	2	10µM*	4%	1%	21µM*
CCCCCN=C(N)N/N=C/c1c[nH]c2ccc(OC)cc12	2.9µM*	0	2.9µM*	5.8µM*	?	2.6µM*
COc1cccc(-c2nc3c(C#N)c[nH]n3c2NC2CCCCC2)c1OC	.	.	?	.	.	21µM*
COc1ccc(-n2nc(C(=O)NCC(=O)N3CCC4(CC3)OCCO4)c3ccccc3c2=O)cc1OC	-12%	-2	-4%	-1%	-9%	-17%
Nc1ccc(S(=O)(=O)NCc2ccccc2)cc1	.	.	-17%	.	.	?
C[C@@H]([C@@H](O)c1ccccc1)N(C)C(=O)Cc1ccccc1	0%	15	7%	8%	3%	-15%
CCN1CCN(C(=O)COc2ccc3c(c2)C(=O)CC2(CCN(C(C)=O)CC2)O3)CC1	7%	19	-10%	12%	1%	?
CN1CCCN(C(=O)COc2ccccc2Br)CC1	-2%	3	5%	1%	10%	0%
CCCCOP(=O)(OCCCC)C1(C)CC(=O)CC(C)(C)C1 (stereo not given)	-8%	-11	?	0%	1%	-25%
CCCNC(=O)Cn1cnc2sc(C(=O)N3CCC4(CC3)OCCO4)c(C)c2c1=O	6%	4	-14%	4%	1%	13%
Cc1ccc(-n2c(/C=C/c3ccccc3)nc3ccccc3c2=O)cc1C	.	.	16µM*	.	.	23µM*
COc1cccc2c1C(=O)c1c(O)c3c(c(O)c1C2=O)C[C@@](O)(C(=O)CO)C[C@@H]3O[C@H]1C[C@H](N)[C@H](O[C@@H]2CCCCO2)[C@H](C)O1	.	.	0.19µM*	.	.	0.34µM*
CC(C)(CN)CC(=O)O	-1%	2	-13%	-1%	7%	-5%
NC1CC2CCCCC2CC1(O)c1ccccc1 (stereo not given)	3%	-15	-5%	2%	.	?
Cc1ccc2c(c1)NC(=O)[C@@]1(C)[C@@H](c3ccccc3)[C@H]3COc4ccccc4[C@@H]3N1C2=O	-24%	?	?	-4%	?	?
CCn1c(O)c(C(c2ccccn2)c2c(O)n(CC)c(=S)[nH]c2=O)c(=O)[nH]c1=S	1%	-12	1%	6%	1%	-25%
CCN(CC)CCN1C(=O)CN=C(c2ccccc2F)c2cc(Cl)ccc21	.	.	?	.	.	27µM*
C/C(=N\N1CCCCCC1)c1c(O)n(-c2ccc(C)cc2)c(=O)[nH]c1=O	5%	-2	1%	-4%	-2%	-25%
O=c1oc(C2(O)CCCCC2)cc2ccc(-c3ccc4[nH]ccc4c3)cc12	-6%	21	12µM*	-18%	?	?
CC(C)OCCCNC(=O)c1c(N)n(Cc2cccs2)c2nc3ccccc3nc12	18µM*	-63*	?	?	11%	18µM*
CCN(CC)C(=O)c1ccc(NC(=O)c2ccc(-n3cncn3)c([N+](=O)[O-])c2)cc1	6%	-5	-29%	17%	1%	?
Clc1ccc(N2CC2c2ccncc2)cc1 (stereo not given)	3%	-14	?	0%	0%	?
CCN(CC)S(=O)(=O)c1cc(NC(=O)C(C)N2CC=C(c3ccccc3)CC2)ccc1C (stereo not given)	-1%	-58*	8.2µM*	-17%	-16%	6.5µM*
CN(C)C(=O)On1c(-c2ccccc2)nc2ccc(Cl)cc21	-9%	-21	?	0%	-9%	29µM*
SMILES	HT1080-NT tox	IL-1B inflam inh	TDP1 cell CPT	HT1080 IDH1KD tx	uPA generation	DT40 TDP1 no CPT
CC(C)(C)c1cc(OC(=O)Cc2ccccc2)ccc1O	-8%	-13	-25%	-7%	-28%	-16%
CC(O)C1C=CC=CC(=O)OC2CC3OC4C5OC5(C)C(O)CC4(COC(=O)C(O)C(C)CCO1)C2(C)C31CO1 (stereo not given)	?	-100*	0.13µM*	.	-12%	0.15µM*
O=[N+]([O-])c1ccc(OP(=O)(O)Oc2ccc([N+](=O)[O-])cc2)cc1	-6%	32	0%	3%	5%	-10%
Cc1oc2ccc(O)c(CN3CCCCCC3)c2c1C(=O)Nc1cccc(Cl)c1C	.	.	3.7µM*	.	.	5.8µM*
COc1ccc(-n2c(/C=C/c3cccc(F)c3)nc3ccccc3c2=O)cc1Cl	.	.	21µM*	.	.	?
CC(=O)N1CCN(CC(=O)Nc2ccc(C#N)c(Cl)c2)CC1	15%	2	-28%	2%	3%	3%
CN(C(=O)Oc1ccc(C(=O)c2ccc(Cl)cc2)cc1)c1ccccc1	-5%	-20	23µM*	-4%	-3%	16µM*
COc1ccc(C(CNC(=O)Cc2ccc(Cl)c(Cl)c2)N(C)C)cc1 (stereo not given)	-19%	-51*	?	-11%	.	?
O=C(c1ccc(-c2ccccc2)cc1)C1CCCN(Cc2ccn[nH]2)C1 (stereo not given)	-4%	-25	?	-10%	7%	?
CCCCCCn1c(O)c(C=NC2CCCCC2N)c(=O)[nH]c1=O (stereo not given)	-5%	0	16µM*	-5%	1%	16µM*
CNCC[C@H](Oc1cccc2ccccc12)c1cccs1	?	?	16µM*	?	?	23µM*
Oc1cc2c(cc1CN1CCN(c3ccccc3F)CC1)OCO2	8%	-24	-16%	0%	-2%	-7%
COC(=O)C1=C(c2ccc(F)cc2F)C[C@@H]2CC[C@H]1N2C(=O)NCCOc1ccccc1Cl	-1%	-19	?	10%	12%	?
O=C1C(Br)C2CCC1C2C(=O)O (stereo not given)	2%	3	-2%	-4%	.	0%
CCN1C(=O)/C(=C/c2ccc3c(c2)CCN3CCCCl)C(=O)NC1=S	14%	-19	?	5%	-3%	23µM*
O=C(O)/C=C/C(=O)O	0%	8	0%	11%	-3%	1%
COc1cc(C2c3cc4c(c(O)c3CC3COC(=O)C32)OCO4)cc(OC)c1OC (stereo not given)	0.0052µM*	24	0.092µM*	?	-7%	0.12µM*
CCS(=O)(=O)NCc1nnc2n1-c1ccc(Cl)cc1C(c1ccccc1)=NC2	17%	15	-2%	17%	-3%	-7%
C/C(=N\Nc1ccccc1)c1c(O)n(-c2ccccc2)c(=O)[nH]c1=O	?	.	8%	4.6µM*	6%	-7%

Screens deposited in PubChem BioAssay by National Center for Advancing Translational Sciences (NCATS).
